This note sets out measurements from PubChem BioAssay (Tox21).

Results filed as inconclusive are left out. Some structures have more than one record in an assay (separate samples or runs), and their calls can disagree. Calls of active or inactive are those of the source. Unless noted, the call rests on the fitted dose curve; in most records, active means well fitted curve in the direction sought with a large enough effect in the repeat runs; inconclusive means weak or mixed curves; inactive means no such curve, though single readings can be large; an effect the other way counts as inactive or inconclusive.

The nature of assay [1]: qHTS assay to identify small molecule HDAC inhibitors (AID 1259364). Further: top concentration of the series differs between compounds; nearly all actives have a fitted effect of over 45% in size. The method in brief:
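Endogenous HDAC class I/II activity was measured in wild-type HCT-116 cells by HDAC-Glo luminescence after 2 h compound treatment.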

The nature of assay [2]: qHTS assay to identify small molecule HDAC inhibitors - cell viability counter screen (AID 1259365). Further: series mostly up to about 92 µM; nearly all actives have a fitted effect of over 50% in size. The method in brief:
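Following a 2hr exposure of overnight-plated wild-type HCT-116 cells to DMSO-delivered compounds, CellTiter-Glo was added and luminescence recorded after 30min at room temperature.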

Assay [3] can be described thus: qHTS assay to identify small molecule agonists of the sonic hedgehog signaling (Shh) pathway - cell viability counter screen (AID 1259366). Further: nearly all actives have a fitted effect of over 50% in size. The procedure, abridged:
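After a 4hr attachment at 37C, NIH/3T3 cells bearing an integrated Gli1-driven luciferase reporter were dosed with compounds. Treatment lasted 24hr, with the final hour including CellTiter-Fluor for a fluorescence viability measurement.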

A short description of assay [4]: qHTS assay to identify small molecule antagonists of the sonic hedgehog signaling (Shh) pathway - cell viability counter screen (AID 1259367). Further: nearly all actives have a fitted effect of over 55% in size. The method in brief: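 Seed 3T3 Gli1-Luc cells at 2,000 per well; incubate 4 hr; add compound in DMSO, then conditioned medium; incubate at 37C with 5% CO2; add CellTiter-Fluor after 23 hr; read fluorescence 1 hr later.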

The nature of assay [5]: qHTS assay to identify small molecule agonists of the sonic hedgehog signaling (Shh) pathway (AID 1259368; calls by dose curve;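 further: NIH/3T3-derived 3T3Gli1-Luc cells carrying a stable Gli1-driven firefly luciferase reporter; series mostly up to about 92 µM; nearly all actives have a fitted effect of over 15% in size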). The method in brief:
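Luminescent signal was taken as a measure of Gli1-controlled luciferase expression in stably transfected NIH/3T3-derived cells that had been treated for 24 hr with compounds delivered in DMSO.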

Assay [6] in a line: qHTS assay to identify small molecule antagonists of the sonic hedgehog signaling (Shh) pathway (AID 1259369; calls by dose curve; further: nearly all actives have a fitted effect of over 45% in size; further: potency means the concentration at half of the fitted maximal effect). The method in brief: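 Screening used 3T3Gli1-Luc cells at 2,000 per well, compounds delivered in DMSO, and conditioned medium as agonist stimulus; plates incubated 24hr at 37 C and 5% CO2 before a 30min luciferase step.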
Assay [7] concerns the target Estrogen receptor beta (Homo sapiens) (UniProt Q92731). The assay is described as follows: qHTS assay to identify small molecule agonists of the estrogen receptor beta (ER-beta) signaling pathway (AID 1259377; active means well fitted activation curve with a large enough effect in the signal ratio in the repeat runs, not every such curve was filed as active; the % refers to the signal ratio). The procedure, abridged: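 In HEK293T cells bearing a UAS-beta-lactamase reporter under ER-beta control, DMSO-delivered compounds were incubated for 16 hr at 37C. Activity was detected as fluorescence 2 hours after LiveBLAzer B/G FRET substrate addition.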

A short description of assay [8]: qHTS assay to identify small molecule agonists of the androgen receptor (AR) signaling pathway in the presence of an antagonist - cell viability counter screen (AID 1259379).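 Further: MDA-kb2 human breast cancer cells carrying an MMTV luciferase reporter; series mostly up to about 92 µM; nearly all actives have a fitted effect of over 25% in size.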 The procedure, abridged:
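In MDA-kb2 cells (human breast carcinoma, MMTV-luciferase), compounds at 15 concentrations plus 3.0uM nilutamide; 16 hr, 37C, 0% CO2; CellTiter-Fluor fluorescence read for viability.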

The nature of assay [9]: qHTS assay to identify small molecule agonists of the estrogen receptor beta (ER-beta) signaling pathway - cell viability counter screen (AID 1259380). Further: nearly all actives have a fitted effect of over 30% in size. Further: potency means the concentration at half of the fitted maximal effect. The method in brief:
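Viability of ER-beta-UAS-bla HEK293T cells was determined by CellTiter-Glo luminescence following 16 hr treatment with test compounds at 37C.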

A short description of assay [10]: qHTS assay to identify small molecule antagonists of the estrogen receptor beta (ER-beta) signaling pathway - cell viability counter screen (AID 1259382). Further: series mostly up to about 92 µM; nearly all actives have a fitted effect of over 55% in size. The method in brief: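 Tox21 10K library tested in qHTS format on ER-beta-bla HEK293T cells stimulated with 1nM E2; 16 hr treatment at 37C. Same-well CellTiter-Glo luminescence served as the cell viability measure.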

A short description of assay [11]: qHTS assay to identify small molecule agonists of the estrogen receptor alpha (ER-alpha) signaling pathway in the presence of an antagonist - cell viability counter screen (AID 1259386).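 Further: series mostly up to about 92 µM; cells exposed to compounds for 22 h at 37 °C before the viability read; nearly all actives have a fitted effect of over 30% in size.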 The procedure, abridged: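 Fluorescent CellTiter-Fluor viability signal from VM7Luc4E2 cells, with the reagent added during the final hour of a 22hr compound exposure at 37C in the presence of 10.0nM ICI-182,780.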

Assay [12] concerns the target Progesterone receptor (Homo sapiens) (UniProt P06401). Nature of the assay: qHTS assay to identify small molecule agonists of the progesterone receptor (PR) signaling pathway (AID 1346784; calls by dose curve; further: nearly all actives have a fitted effect of over 30% in size). The method in brief: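 Using charcoal-stripped serum (2%) to limit endogenous steroids, PR-UAS-bla HEK 293T cells received compounds for 16 hr at 37C after 6 hr plating; beta-lactamase FRET fluorescence was recorded following 2 hr substrate loading at room temperature.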

In assay [13] the target is Estrogen receptor beta (Homo sapiens) (UniProt Q92731). The assay is described as follows: qHTS assay to identify small molecule antagonists of the estrogen receptor beta (ER-beta) signaling pathway (AID 1259378; active means well fitted inhibition curve with a large enough effect in the signal ratio in the repeat runs, not every such curve was filed as active; the % refers to the signal ratio). The method in brief:
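ER-beta-UAS-bla HEK293T cells in 2% charcoal-stripped FBS medium treated with compound plus 1nM final 17-beta-estradiol for 16 hr at 37C. Beta-lactamase reporter read by FRET substrate fluorescence after 2 hours at room temperature.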

In assay [14] the target is Androgen receptor (Homo sapiens) (UniProt P10275). The assay is described as follows: qHTS assay to identify small molecule agonists of the androgen receptor (AR) signaling pathway in the presence of an antagonist (AID 1259381; calls by dose curve; further: nearly all actives have a fitted effect of over 15% in size). The procedure, abridged: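 Here, 15-concentration compound series were pin-transferred onto MDA-kb2 MMTV-luciferase cells already dosed with nilutamide (3.0uM final). After 16hr at 37C, ONE-Glo was added and luminescence read 30min later at room temperature.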

Assay [15] can be described thus: qHTS assay to identify small molecule agonists or antagonists of the thyroid stimulating hormone receptor (TSHR) signaling pathway - wild type cell line counter screen (AID 1259384; calls by dose curve). The procedure, abridged:
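Wild-type Hek293 cells, 800/well, 18 h at 37C, then compound with Ro20-1724 for 30 min RT. cAMP by HTRF (cAMP-d2/anti-cAMP cryptate), 1 h RT, fluorescence read. 15 concentrations, triplicates.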

Assay [16] concerns the target Thyrotropin receptor (Homo sapiens) (UniProt P16473). The assay is described as follows: qHTS assay to identify small molecule antagonists of the thyroid stimulating hormone receptor (TSHR) signaling pathway (AID 1259385; calls by dose curve; further: nearly all actives have a fitted effect of over 20% in size). The method in brief: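 TSHR-HEK293 cells (800/well) plated 18 h, then compounds with Ro20-1724 and TSH at 1.5 ng/mL final, 30 min at room temperature. cAMP quantified by HTRF (cAMP-d2/anti-cAMP-cryptate, 1 h); 15 concentrations in triplicate.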

The target of assay [17] is Progesterone receptor (Homo sapiens) (UniProt P06401). The assay is described as follows: qHTS assay to identify small molecule antagonists of the progesterone receptor (PR) signaling pathway (AID 1346795; active means well fitted inhibition curve with a large enough effect in the signal ratio in the repeat runs, not every such curve was filed as active; the % refers to the signal ratio; further: potency means the concentration at half of the fitted maximal effect). The method in brief:
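Inhibition of R5020-induced (1 nM final) beta-lactamase reporter signal in PR-UAS-bla HEK293T cells was scored by FRET fluorescence after overnight (16 hr) compound treatment.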

Assay [18] in a line: qHTS assay to identify small molecule phospholipidosis (PLD) inducers (AID 1259344; active means well fitted curve in the direction sought with a large enough effect; an effect the other way counts as inactive or inconclusive). The procedure, abridged:
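Quantitative HTS in HepG2: compound plus LipidTOX Red dye for 24 h, paraformaldehyde fixation with Hoechst 33342, widefield high-content imaging; amiodarone as positive and DMSO as negative control.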

Assay [19] concerns the target Estrogen receptor (Homo sapiens) (UniProt P03372). Nature of the assay: qHTS assay to identify small molecule agonists of the estrogen receptor alpha (ER-alpha) signaling pathway in the presence of an antagonist (AID 1259383; calls by dose curve; further: top concentration of the series differs between compounds; nearly all actives have a fitted effect of over 15% in size). The method in brief:
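In VM7Luc4E2 cells, 4,000 per well, compounds at 15 concentrations were co-incubated 22hr at 37C with 10.0nM final ICI-182,780. Luminescence from the stably transfected 4×ERE-luciferase reporter was recorded 30min after ONE-Glo addition.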
On the % scale 0 is the no-effect control and ±100 the full control effect.

Chain of Progesterone receptor (Homo sapiens) (P06401 whole entry, looked up): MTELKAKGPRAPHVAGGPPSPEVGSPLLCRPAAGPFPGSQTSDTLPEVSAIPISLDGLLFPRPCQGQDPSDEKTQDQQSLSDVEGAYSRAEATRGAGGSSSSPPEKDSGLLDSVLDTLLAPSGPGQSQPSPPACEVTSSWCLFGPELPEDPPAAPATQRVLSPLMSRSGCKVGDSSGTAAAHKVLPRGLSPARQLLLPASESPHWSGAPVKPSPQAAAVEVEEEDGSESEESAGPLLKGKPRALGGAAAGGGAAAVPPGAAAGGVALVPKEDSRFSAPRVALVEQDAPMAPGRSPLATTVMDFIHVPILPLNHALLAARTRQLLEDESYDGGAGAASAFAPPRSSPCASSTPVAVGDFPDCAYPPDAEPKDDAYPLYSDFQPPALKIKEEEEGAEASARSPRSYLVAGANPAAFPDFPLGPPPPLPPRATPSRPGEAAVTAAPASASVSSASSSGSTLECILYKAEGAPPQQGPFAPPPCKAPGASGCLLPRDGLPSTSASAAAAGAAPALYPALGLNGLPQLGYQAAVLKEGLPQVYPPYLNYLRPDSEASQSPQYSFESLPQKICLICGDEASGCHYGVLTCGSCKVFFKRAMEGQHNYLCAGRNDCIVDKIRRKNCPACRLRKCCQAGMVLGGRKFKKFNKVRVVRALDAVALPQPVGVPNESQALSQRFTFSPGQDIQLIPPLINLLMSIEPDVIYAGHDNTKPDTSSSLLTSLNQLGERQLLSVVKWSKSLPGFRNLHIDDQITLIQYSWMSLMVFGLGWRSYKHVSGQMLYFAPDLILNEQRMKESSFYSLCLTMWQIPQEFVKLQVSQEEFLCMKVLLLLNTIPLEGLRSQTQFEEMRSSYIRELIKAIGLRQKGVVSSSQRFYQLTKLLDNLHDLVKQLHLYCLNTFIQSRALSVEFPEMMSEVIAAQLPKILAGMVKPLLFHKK
Chain of Thyrotropin receptor (Homo sapiens) (P16473 whole entry, looked up): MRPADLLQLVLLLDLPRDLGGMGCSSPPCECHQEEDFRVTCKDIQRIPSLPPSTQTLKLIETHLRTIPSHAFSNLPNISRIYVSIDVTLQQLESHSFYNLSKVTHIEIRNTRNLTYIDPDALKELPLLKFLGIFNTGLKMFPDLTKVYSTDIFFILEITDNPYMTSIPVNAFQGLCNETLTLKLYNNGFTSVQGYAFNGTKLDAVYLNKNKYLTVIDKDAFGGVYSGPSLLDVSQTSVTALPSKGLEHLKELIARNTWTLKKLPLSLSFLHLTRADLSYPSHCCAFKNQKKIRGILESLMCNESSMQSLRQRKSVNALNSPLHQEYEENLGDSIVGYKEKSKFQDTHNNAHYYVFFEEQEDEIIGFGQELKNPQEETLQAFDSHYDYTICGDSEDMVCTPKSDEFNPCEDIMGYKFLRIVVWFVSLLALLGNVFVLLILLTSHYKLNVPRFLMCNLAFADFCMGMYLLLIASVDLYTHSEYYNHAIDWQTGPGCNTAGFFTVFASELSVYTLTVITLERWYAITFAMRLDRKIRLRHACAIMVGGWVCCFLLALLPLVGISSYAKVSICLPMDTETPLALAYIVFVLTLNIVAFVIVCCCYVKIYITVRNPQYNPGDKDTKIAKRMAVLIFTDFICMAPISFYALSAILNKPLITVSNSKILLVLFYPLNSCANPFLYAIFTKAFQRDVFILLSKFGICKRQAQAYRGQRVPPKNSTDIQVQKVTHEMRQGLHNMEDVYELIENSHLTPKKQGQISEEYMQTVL
Chain of Androgen receptor (Homo sapiens) (P10275 whole entry, looked up): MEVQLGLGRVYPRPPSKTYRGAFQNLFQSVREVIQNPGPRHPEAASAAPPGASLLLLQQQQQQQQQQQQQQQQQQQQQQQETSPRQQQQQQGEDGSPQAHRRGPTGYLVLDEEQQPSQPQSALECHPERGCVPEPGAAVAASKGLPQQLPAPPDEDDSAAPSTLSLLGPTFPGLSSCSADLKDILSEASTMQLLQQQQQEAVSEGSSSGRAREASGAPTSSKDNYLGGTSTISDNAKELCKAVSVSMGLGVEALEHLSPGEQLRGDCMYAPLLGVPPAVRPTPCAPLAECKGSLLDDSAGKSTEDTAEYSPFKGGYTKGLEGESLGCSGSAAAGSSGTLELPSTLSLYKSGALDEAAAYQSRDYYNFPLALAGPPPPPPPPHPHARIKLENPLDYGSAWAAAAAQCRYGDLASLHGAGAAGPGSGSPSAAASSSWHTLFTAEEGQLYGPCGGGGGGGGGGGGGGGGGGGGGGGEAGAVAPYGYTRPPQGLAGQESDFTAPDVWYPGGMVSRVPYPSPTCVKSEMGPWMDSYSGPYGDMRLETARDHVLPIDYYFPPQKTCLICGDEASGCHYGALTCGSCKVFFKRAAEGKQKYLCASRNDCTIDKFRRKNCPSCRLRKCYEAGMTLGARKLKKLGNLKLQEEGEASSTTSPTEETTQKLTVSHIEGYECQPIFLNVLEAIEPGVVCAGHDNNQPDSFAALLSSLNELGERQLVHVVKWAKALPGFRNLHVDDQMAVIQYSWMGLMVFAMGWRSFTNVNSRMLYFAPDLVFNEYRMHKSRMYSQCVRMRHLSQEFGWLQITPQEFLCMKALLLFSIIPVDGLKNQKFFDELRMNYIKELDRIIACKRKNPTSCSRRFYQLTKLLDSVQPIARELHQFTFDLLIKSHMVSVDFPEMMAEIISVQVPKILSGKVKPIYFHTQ
Chain of Estrogen receptor beta (Homo sapiens) (Q92731 whole entry, looked up): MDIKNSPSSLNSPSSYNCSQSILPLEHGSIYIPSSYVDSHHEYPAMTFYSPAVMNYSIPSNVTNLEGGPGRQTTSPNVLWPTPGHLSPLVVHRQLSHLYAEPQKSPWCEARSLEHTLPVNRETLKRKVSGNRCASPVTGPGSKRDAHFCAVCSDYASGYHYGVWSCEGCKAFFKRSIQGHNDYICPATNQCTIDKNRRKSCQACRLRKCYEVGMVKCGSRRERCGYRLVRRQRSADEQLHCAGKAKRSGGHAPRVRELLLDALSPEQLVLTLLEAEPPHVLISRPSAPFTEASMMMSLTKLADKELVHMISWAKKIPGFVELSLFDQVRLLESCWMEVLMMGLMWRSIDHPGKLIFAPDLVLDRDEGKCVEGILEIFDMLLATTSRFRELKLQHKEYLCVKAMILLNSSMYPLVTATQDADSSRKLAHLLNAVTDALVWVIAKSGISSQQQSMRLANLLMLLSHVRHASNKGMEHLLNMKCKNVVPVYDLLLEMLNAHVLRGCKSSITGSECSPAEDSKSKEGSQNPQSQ
Chain of Estrogen receptor (Homo sapiens) (P03372 whole entry, looked up): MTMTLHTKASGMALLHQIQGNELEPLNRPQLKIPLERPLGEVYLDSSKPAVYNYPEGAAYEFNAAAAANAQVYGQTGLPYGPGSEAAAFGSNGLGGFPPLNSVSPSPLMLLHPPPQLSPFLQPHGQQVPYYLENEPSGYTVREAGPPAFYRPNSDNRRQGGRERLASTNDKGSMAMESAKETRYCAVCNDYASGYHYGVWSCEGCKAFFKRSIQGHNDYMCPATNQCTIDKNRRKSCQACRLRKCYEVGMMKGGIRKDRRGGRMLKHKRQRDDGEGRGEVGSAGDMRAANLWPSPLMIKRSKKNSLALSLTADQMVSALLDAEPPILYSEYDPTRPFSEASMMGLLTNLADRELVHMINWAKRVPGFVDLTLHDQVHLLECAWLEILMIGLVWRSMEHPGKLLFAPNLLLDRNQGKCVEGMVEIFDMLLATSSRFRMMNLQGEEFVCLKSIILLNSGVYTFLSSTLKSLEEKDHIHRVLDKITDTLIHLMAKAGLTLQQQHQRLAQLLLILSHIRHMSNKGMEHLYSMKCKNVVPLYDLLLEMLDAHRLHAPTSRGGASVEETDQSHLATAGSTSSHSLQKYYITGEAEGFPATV

Regarding `CCC(C)(CC)c1cc(NC(=O)c2c(OC)cccc2OC)on1`, the Potency entry in assay [1], in [3], in assay [4], in assay [7], in [9] and in assay [10] was “inactive” in each case. Further, the call in [2], in assay [5], in [8], in assay [11] and in assay [12] was inactive. For the same compound, the Potency in [6] was 6.88 µM (active).

For the compound `COCCl`, the Potency entry in assay [1], in assay [3], in assay [4], in [7], in assay [9] and in assay [10] was “inactive” each time. Besides, the Potency entry in assay [16] and in [17] was “inactive” in each case. The result in [2], in [5], in [13], in assay [8], in assay [14] and in [15] was inactive. For the same compound, the result in [11] and in assay [12] was inactive. Moreover, the Potency in [6] is 16 µM (active) and inactive.

Take `Nc1ccc(Oc2ccc(N)cc2)cc1`: the Potency entry in assay [1], in assay [3], in assay [4], in assay [7], in assay [10] and in [16] was “inactive” in each case. Further, the Potency entry in assay [17] was “inactive”. Besides, the result in assay [2], in [5], in assay [8], in [15], in assay [11] and in assay [12] was inactive.

Regarding `O=c1[nH]c(=O)[nH]c(=O)[nH]1`, the Potency result in [1], in assay [3], in assay [4], in assay [6], in assay [7] and in [9] was “inactive” each time. The Potency result in [10], in assay [16] and in [17] was “inactive” throughout. The call in [2], in assay [5], in assay [13], in assay [8], in assay [14] and in assay [15] was inactive. In addition, the result in assay [11] and in [12] was inactive.

In the case of `CN(C)[C@@H]1C(=O)C(C(N)=O)=C(O)[C@@]2(O)C(=O)C3=C(O)c4c(O)cccc4[C@@](C)(O)[C@H]3C[C@@H]12`, the call in [18], in assay [2], in assay [5], in assay [13], in [8] and in assay [15] was inactive. Also, the outcome in assay [11] and in assay [12] was inactive. The Potency entry in assay [1], in assay [3], in [4], in assay [7], in [9] and in assay [10] was “inactive” throughout. The Potency entry in [16] and in assay [17] was “inactive” each time.

As for `OCCN(CCO)CCO`, in assay [18], the PLD induction was 10.3% [at 7.66 µM] (inactive). The Potency result in [1], in assay [3], in [4], in [6], in assay [9] and in [10] was “inactive” in each case. Besides, the Potency entry in [16] and in assay [17] was “inactive” throughout. The compound was called inactive in assay [2], in [5], in assay [8], in [15], in assay [11] and in assay [12].

In the case of `CCN(CC)CCO`, the Potency entry in assay [1], in [3], in assay [4], in assay [6], in assay [7] and in [9] was “inactive” in each case. The Potency entry in [10], in assay [16] and in assay [17] was “inactive” throughout. In addition, the call in assay [2], in assay [5], in assay [13], in [8], in [15] and in assay [11] was inactive. The compound was called inactive in assay [12].

For `CCCC1COC(Cn2cncn2)(c2ccc(Cl)cc2Cl)O1` (configuration not stated), the Potency result in assay [1], in [3], in assay [4], in assay [10], in assay [19] and in assay [16] was “inactive” throughout. Further, the call in [2], in assay [5], in [14], in assay [15], in assay [11] and in assay [12] was inactive. The results for the Potency in assay [6], in [9] and in [17] were 27.8 µM (active), 61.1 µM (active) and 17.5 µM (active), respectively.

As for `CCOP(=S)(OCC)SCCSCC`, the Potency result in assay [1], in assay [3], in [4], in assay [6], in [7] and in assay [9] was “inactive” throughout. The Potency entry in assay [10], in assay [16] and in [17] was “inactive” in each case. In addition, the outcome in assay [2], in assay [5], in assay [13], in [8], in assay [15] and in [11] was inactive. For the same compound, the compound was called inactive in assay [12].
